Screening data (PubChem)
Lassa entry inh: Lassa virus entry inhibition. Lassa virus pseudotype entry inhibition, cell reporter. Potency, µM (highest dose often 37.9 µM), for inactives: top-dose activity change, negative = inhibition, actives largely listed as inhibitors. 1.2% of 300,000 active. AID 540256; calls by dose curve; tested in HEK293 cells; further: potency means the concentration at half of the fitted maximal effect; on the % scale 0 is the no-effect control and ±100 the full control effect; nearly all actives have a fitted effect of over 50% in size
Shiga inhibitor: blocks Shiga toxin action in Vero cells; AID 2315; inhibition, % at 38.7 µM; 9.2% of 290,000 active; Vero cells, Shiga toxin protein synthesis inhibition reporter; in the data active means inhibition mostly above about 28%, no sharp cut-off; inactive means mostly below about 43%; further: 0% is about no effect
FMDV inh: blocks foot and mouth disease virus | FMDV antiviral cell-based qHTS | Potency, µM (top dose mostly 57.9 µM), for the others: top-dose activity change, negative = inhibition, usual class: inhibitors | 1.2% of 410,000 active | AID 1159524; calls by dose curve; tested in HEK293T cells; further: read-out not given here; potency means the concentration at half of the fitted maximal effect; on the % scale 0 is the no-effect control and ±100 the full control effect; nearly all actives have a fitted effect of over 45% in size
CHX counter: counter-screen hit for Shiga toxin inhibitors, cycloheximide; cell reporter, cycloheximide protein synthesis inhibition counterscreen; max response, %; 12% of 300,000 active; in the data active means max response mostly above about 13%, no sharp cut-off; inactive means mostly below about 14%; further: read at 38.3 µM for the half of the compounds with a filed dose; 0% is about no effect
HCV inhibitor: inhibitors of hepatitis C virus infection. Potency, µM (series often up to 41.8 µM), for the others: top-dose activity change, negative = inhibition, usual class: inhibitors. Huh7.5.1 HCVcc-Cre infection, luciferase reporter, 44 h. 3.4% of 340,000 active; active means well fitted inhibition curve with a large enough effect; inconclusive means small, poorly fitted or top-dose-only effect, or another doubt; inactive means no such curve, though single readings can be large or run the other way; further: potency means the concentration at half of the fitted maximal effect; on the % scale 0 is the no-effect control and ±100 the full control effect
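Compounds are dispensed onto cells plated 4 h earlier at 1,000 per well, with HCVcc-Cre virus (about 0.5 moi) added next. Following 44 h of culture, luminescent signal is measured for 15 sec after 15 min with substrate at room temperature.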
MARV entry inh: inhibitors of Marburg virus binding or cell entry | 1.8% of 300,000 active | AID 540276 | Potency, µM (series often up to 37.8 µM), for inactives: at the highest dose activity change, negative = inhibition, most hits filed as inhibitors | Marburg virus pseudotyped entry inhibition, cell reporter; calls by dose curve; tested in HEK293 cells; further: potency means the concentration at half of the fitted maximal effect; on the % scale 0 is the no-effect control and ±100 the full control effect
An asterisk follows results filed as active; [ ] = remark or other dose. A selection: hits, their analogues and other compounds. The true share with any hit is near 13%.

Screening COc1ccccc1C(=O)NNC(=O)C(=O)Nc1ccc(C)cc1 returned Lassa entry inh -29%[46.1 µM], Shiga inhibitor -2, FMDV inh 7%, CHX counter -3, HCV inhibitor -24% and MARV entry inh 6%[46.1 µM].
CC(C)(C)c1cc(CCC(=O)NNC(=O)c2ccncc2)cc(C(C)(C)C)c1O was read as FMDV inh 29% and HCV inhibitor inconclusive.
`Cc1ccc2nc(SCC(=O)c3ccc(O)cc3O)[nH]c2c1` gave Shiga inhibitor 49*, FMDV inh 89%, CHX counter 46* and HCV inhibitor 1%.
O=C(N/N=C/c1ccc(N2CCOCC2)cc1)c1ccc(O)cc1 was read as Shiga inhibitor 73*, FMDV inh -4%, CHX counter 37* and HCV inhibitor inconclusive.
`COc1ccc(-c2csc(NC(=O)CN3C(=O)NC4(CCCC4)C3=O)n2)cc1OC` gave Lassa entry inh 2%, FMDV inh -20%, HCV inhibitor inconclusive and MARV entry inh 10%.
COCCn1c(=O)c2ccccc2c2ccccc2c1=O was read as Lassa entry inh -13%[46.1 µM], Shiga inhibitor -12, FMDV inh -7%, CHX counter -2, HCV inhibitor 0% and MARV entry inh inconclusive.
`COc1ccc2c(c1)NC(=O)CC(c1ccccc1)=N2` gave Lassa entry inh 8%, Shiga inhibitor 66*, FMDV inh 33%, CHX counter 38*, HCV inhibitor inconclusive and MARV entry inh 10%.
`N#CCCN1CCN(C2=NC(=O)/C(=C\c3cccs3)S2)CC1` gave Lassa entry inh 2%, Shiga inhibitor 29, FMDV inh 31%, CHX counter 21*, HCV inhibitor 4% and MARV entry inh inconclusive.
For CC(Sc1nc(=O)cc(N)n1CCc1ccccc1)C(=O)Nc1cccc(Cl)c1 (stereo unspecified) the results were Lassa entry inh 0%[46.1 µM], FMDV inh -14% and MARV entry inh inconclusive.
For CCCC(=O)N1CCN(c2ccc(NC(=O)c3ccco3)cc2)CC1 the results were Lassa entry inh 28%, Shiga inhibitor 11, FMDV inh 29%, CHX counter 8, HCV inhibitor 3.2µM* and MARV entry inh 25%.
`Cc1nc(N2CCCC2)ncc1C(=O)Nc1ccc(F)cc1F` gave Lassa entry inh 4%[46.1 µM] and FMDV inh 25%.
For O=C(NN=C1CCC(c2ccccc2)CC1)c1ccccc1-n1cccc1 (stereo unspecified) the results were Lassa entry inh -4%, Shiga inhibitor -3, FMDV inh -4%, CHX counter -2, HCV inhibitor -4% and MARV entry inh -4%.
Screening COc1ccc(C2OC(=O)CC2C(=O)N2CCN(c3cc(Cl)ccc3C)CC2)cc1OC (stereo unspecified) returned Shiga inhibitor -12, FMDV inh -24%, CHX counter -4 and HCV inhibitor 23%.
For CCCn1cnc2cc(NCc3cccs3)ccc21 the results were Lassa entry inh -1%, Shiga inhibitor 106*, FMDV inh 23%, CHX counter 33*, HCV inhibitor inconclusive and MARV entry inh 16%.
C/C=C1/C[C@@H](C)[C@@](C)(O)C(=O)OCC2=CCN3CC[C@@H](OC1=O)[C@@H]23 was read as Shiga inhibitor -11 and CHX counter 1.
Screening Cn1c(C(=O)Nc2ccc3c(c2)OCO3)cc2sccc21 returned Lassa entry inh -2%, Shiga inhibitor 92*, FMDV inh 24%, CHX counter 39, HCV inhibitor -14% and MARV entry inh 0%.
`COP(=O)(OC)C(NC(=O)/C=C/c1ccccc1)C(Cl)(Cl)Cl` (stereo unspecified) gave Lassa entry inh -9%, Shiga inhibitor 55*, FMDV inh 20%, CHX counter 21, HCV inhibitor -15% and MARV entry inh 20%[46.1 µM].
`O=C(c1cc2cc(Br)ccc2o1)N1CCCC1` gave Lassa entry inh 8%, Shiga inhibitor 61*, FMDV inh 49%, CHX counter 39*, HCV inhibitor -19% and MARV entry inh -2%.
Screening COc1cccc(CNc2ccc(C)c(Cl)c2)c1 returned Shiga inhibitor 64*, FMDV inh 31%, CHX counter 39* and HCV inhibitor 4%.
Screening CCOc1ccc(C=Nc2cccc3ncccc23)cc1 returned Shiga inhibitor 16, FMDV inh -8%, CHX counter 7 and HCV inhibitor 0%.
COc1ccc(C)c2sc(NC(=O)C3=COCCO3)nc12 was read as Shiga inhibitor 27*, CHX counter 12* and HCV inhibitor -27%.
`O=C(CCc1nnc(Cc2cccc(C(F)(F)F)c2)o1)NCC(F)(F)F` gave Lassa entry inh 27%, Shiga inhibitor 16, FMDV inh 0%, CHX counter 1, HCV inhibitor 4% and MARV entry inh 4%[46.1 µM].
Screening CC(NC(=O)c1ccco1)C(=O)N1CCN(c2cccc(Cl)c2)CC1 (stereo unspecified) returned FMDV inh -13% and HCV inhibitor -4%.
CC1CCN(CCCOc2ccc(OCc3ccccc3)cc2)CC1 was read as Lassa entry inh 10%, Shiga inhibitor 81*, FMDV inh 16%, CHX counter 24*, HCV inhibitor inconclusive and MARV entry inh inconclusive.
`COC(=O)c1ccc(NC(=O)c2cc3sccc3n2C)cc1` gave Lassa entry inh -10%, Shiga inhibitor 122*, FMDV inh 25%, CHX counter 40*, HCV inhibitor -5% and MARV entry inh 0%.
O=C(CNS(=O)(=O)c1cccs1)Nc1ccc2c(c1)OCCO2 was read as Lassa entry inh 16%, Shiga inhibitor 90*, FMDV inh 34%, CHX counter 43*, HCV inhibitor -7% and MARV entry inh 22%.
For CC(=O)N1CCN(S(=O)(=O)c2cccc(C(=O)OCC(=O)N3CC(=O)Nc4ccccc43)c2)CC1 the results were Lassa entry inh -16%, Shiga inhibitor 25, FMDV inh -4%, CHX counter 16*, HCV inhibitor -2% and MARV entry inh -5%[14.2 µM].
For O=C(Nc1ccc(CN2CCOCC2)cc1)c1cccs1 the results were Lassa entry inh 3%, Shiga inhibitor 64*, FMDV inh 43%, CHX counter 27*, HCV inhibitor 7% and MARV entry inh inconclusive.
CC(=O)c1sc2nsc(SCCN3CCCC3)c2c1N was read as Lassa entry inh -23%, Shiga inhibitor 31, FMDV inh 9%, CHX counter 20*, HCV inhibitor -2% and MARV entry inh inconclusive.
Screening COc1ccc([C@H]2C[C@@H](O)[C@H](n3cc(COC(=O)c4ccccc4)nn3)CN2C(=O)C2CCCCC2)cc1 returned FMDV inh -13% and MARV entry inh inconclusive.
For O=C(Nc1ccc2c(c1)OCO2)c1ccc(=O)[nH]n1 the results were Shiga inhibitor 52*, FMDV inh 1%, CHX counter 18* and HCV inhibitor 2%.
